These results are taken from PubChem BioAssay AID1508600 (Functional Genomics Laboratory (NCATS/FGL), 2020).

About 3,700 (7%) of roughly 53,000 sequences were called active. This is one part of a sample in which actives are shown more often than they occur.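 How the source made its calls: active means gene knockdowns whose robust z-score for IL-1 alpha signal is at least 2 or at most -2, so actives lie on both sides; inactive means the rest.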

The experiment can be described thus: Components of the Cytosolic LPS Sensing Pathway: Gene Identification via Genome-wide siRNA Screen.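 Further: robust z of the log signal after scaling to non-targeting control siRNA wells of the plate.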 Particulars: RAW264.7 macrophages, IL-1a HTRF, actives lie on both sides, screened at 100 nM (by protocol), cells primed 5 h with Pam3CSK4 first. In outline:
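Cells (RAW264.7, 1×10^4 per well) were transfected with siRNA at 100 nM and cultured 48h at 37 degrees C. Pam3CSK4 was added for 5 hours; LipidA transfection followed for 24 hour. IL-1a was then measured by HTRF.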
As to GCAACUAUGAACAAGAAUCTT against Grm3, the z-score was -0.0322 (inactive).
In the case of GCUACUAAAUUCUGUUUUGTT against Nol4l, the z-score was 0.325 (inactive).
For GGCCCUGACAGAGGAAAAATT against Impa2 the value was -1.16 (inactive); for GGAAGAAGAACUGAAGACATT against Ctnnbl1, 2.22 (active); for GGAAAUAUUUUCUCAGCAATT against Pcdhga1, 1.52 (inactive).
For GGAAUUGAAGGGUACUUAATT against Fam111a the value was -1.97 (inactive); for GGUCCCAUAUACCAGAUCUTT against Slc3a1, 1.63 (inactive); for GCAGAACUUGACCACUGCCTT against Defb2, 2.58 (active).
The value for GGGAUUUAAAAGGAAAUGUTT against Gbp7 was -1.05 (inactive); that for GGAACGAGUUUUGAAAAAATT against Creb3l3 was 0.073 (inactive); that for GCUCCUCACUUAUUGCCCATT against Zfp354b was -0.0805 (inactive).
Regarding UAGUCACAAGGUUUGAAACTT against Fbxw24, the z-score is -0.822 (inactive).
Regarding GGUUCAGAAGUCUAUGUCUTT against Ufsp1, the z-score was 0.866 (inactive).
For GGUGGAAUAUUUCAUGGACTT against Csnk2a1 the value was 3.43 (active).
With GGAGAAGAAAAAGAAGGACTT against Pak1, the z-score is -0.932 (inactive).
For GGGAAUGGCUUGAUUCUGUTT against Olfr609 the value was 0.514 (inactive).
GGGACAAGGACUUUAAAAATT against Scamp2: the z-score was 0.566 (inactive).
In the case of CCCGGAGCUUGAAUUACUGTT against Usp7, the z-score is 2.36 (active).
For GCUCCUCAUGAUAUUGGCCTT against Nagk the value was 0.239 (inactive).
GGUGAUCCUCAUAUUGGCCTT against Npy2r: the z-score was -0.521 (inactive).
The value for CCUUUAAAAGUACCAACCCTT against B9d1 was 0.679 (inactive); that for CCAUGUCAGUUACAAUGCGTT against Gja6 was 1.54 (inactive); that for GGGAUUUUUGAAACUGAAGTT against Glod4 was -2.78 (active).
The value for GGCUUUGAAAGUUACUACUTT against Zfp609 was 1.22 (inactive); that for CCCGAACCUGUUGUCUGAATT against Ttc8 was -0.422 (inactive); that for CCAAGUCGUAAUCUAGAAGTT against Scn7a was 0.191 (inactive).
Take GGUUGUUUGACCAACAGCUTT against Inpp5d: the z-score was -1.51 (inactive).
Consider GGAGAAGAGCCUUCUCAAGTT against Srsf4, for which the z-score was 2.05 (active).
The value for GGAGGAUGGCUUUACCGCATT against Mib2 was -1.64 (inactive).
In the case of GGGAGCUAUUUAUCCUAUUTT against Zc4h2, the z-score was 0.214 (inactive).
The value for GGGCCAAUGAUGGACUUCCTT against Syp was 0.33 (inactive); that for GGAAGAGUGUUUAAACUAUTT against Kbtbd8 was -0.591 (inactive).
The value for GGAAAGUGCAUCAUAGACATT against Thrb was 0.153 (inactive); that for GCAGCCUUGUUUCAGUUCUTT against Fam43a was 0.765 (inactive); that for GGAACACAAAAGCAAAGAUTT against Prpf38b was 2.2 (active).
The value for CCAACCACAGGAUCAGAUGTT against Prrg4 was 0.556 (inactive); that for GGAAAGCUAAGGCUGUACUTT against Dnal1 was -0.103 (inactive).
Take GGGCAAAUCCUUUAGUUUGTT against Siae: the z-score was -0.62 (inactive).
With GGAAGCUGCACGGCAACUUTT against Btn2a2, the z-score is -0.132 (inactive).
Regarding GCUGUUUUCUUUCCAUUUCTT against Olfr981, the z-score was -1.1 (inactive).
The value for GGUUCCUUAAACAUUCAGATT against Tspan31 was 2.28 (active).
Consider GCAUUUCACCUGGAGCCUUTT against Zfp108, for which the z-score is -1.11 (inactive).
The value for GCACCAAACCAAUAUUAGUTT against Epb41l3 was 1.13 (inactive).
For CCGCAUGGAGCAUCUAAUATT against Tuft1 the value was 0.04 (inactive).
As to CCUCGAAUGCAGACGUACGTT against Sdhb, the z-score was 1.67 (inactive).
Consider CGAGAAUUACAGACACUUGTT against Noc4l, for which the z-score is 0.962 (inactive).
For GCUACAAGUGUUGCCUGAATT against Slit1 the value was 1.21 (inactive); for CUUUUGUAAAGCCUUCCACTT against Zfp708, -0.259 (inactive).
Take CUCUCGAACAAUCAACCACTT against Olfr315: the z-score was 2.05 (active).
As to CGCAUAGAGCCUGUCCUCATT against Spink1, the z-score was -1.57 (inactive).
In the case of GGCUUUCAAGAUUCAGUGATT against Gsta1, the z-score is 0.103 (inactive).
For GGCUGUGCGUGUUACAAAATT against Erlin1 the value was 0.501 (inactive); for GCUGUGAAGAAUCAGAUAGTT against Aatf, -0.155 (inactive).
The value for CCUAGAAAAGUCAUUGUCATT against 3010003L21Rik was -2.08 (active); that for GCAUCCUGGCUUAUCCAUUTT against Hmgb1 was -0.393 (inactive).
The value for GGUCACCUCAAUAAACUCUTT against Myl7 was 0.228 (inactive); that for UCCGUUGGAGUAUCGAUGUTT against Trp53rka was -1.25 (inactive).
For GGAGAAAGAUGUUUACCGATT against Hyal2, the z-score is -0.533 (inactive).
The value for CCCAAAGUGCUUUACAAUGTT against Aard was 2.1 (active); that for GGAGGUGUGGCAUCUGGAUTT against Gsn was 1.19 (inactive).
For GGUUAUCAAGAUUGCAUGUTT against Olfr853 the value was -0.646 (inactive).
For GCUGCUUUACUUAAGAGUUTT against Srf the value was 0.625 (inactive); for CGGCGUAUGAGGAUUGGUUTT against Atp8b1, -0.739 (inactive).
In the case of GGGCAAGCCACUCAUGUUGTT against Me2, the z-score was -0.997 (inactive).
The value for GGAAAUCUACGAUUUCUAATT against Cyria was 2.55 (active).
For GGAGACCUGAAUUUUUCAGTT against Tab2 the value was 0.469 (inactive); for CCGAUGAUCAGAGAAACAGTT against Prkar2b, -1.25 (inactive); for “GGUUCUUUCCAAACAAGAGTT against Evc”, 1.1 (inactive).
For UUUAAGGAUCUCGUGCGAATT against Olfr809 the value was -0.12 (inactive); for CCUACAGUAUGUGGCAGAUTT against Grb7, -1.49 (inactive); for UCACCCUGUUCGUAAUCAUTT against Olfr467, -0.17 (inactive).
Take GGACCUUUUGUGAACUUACTT against E2f3: the z-score is 4.53 (active).
For GCUUUUGCCCGAUGGAUUUTT against Plpp3, the z-score was 0.136 (inactive).
For GGGCUUUCUCCAAUCGUAATT against Gm4876 the value was 0.603 (inactive); for GCAAUGUGAGAAUUUUAACTT against Psg26, 2.03 (active); for GUGGCGAUAUCCAGAGAUGTT against Vmn1r18, 0.261 (inactive).
The value for GGUGUCUUUUUUUACAAGATT against Tnfsf11 was 0.233 (inactive).
For GGACAUUUUCUUUGGAAAATT against Ccnl1 the value was 0.194 (inactive); for GGGCCAAAUAGCUAUGCAGTT against Aldoc, -0.309 (inactive).
With GGAAGGUGUCUGUAAUAUATT against Slamf9, the z-score was -0.0451 (inactive).
For GGCAAAAGCGAAGAAUUUATT against E2f5 the value was 2.69 (active); for GGAUGGUUACUAUCAGACUTT against Exoc3, 0.187 (inactive).
For the sequence GGCGGCCUUAGUAGAUAUCTT against Acsl4, the z-score is 0.677 (inactive).
The value for GGUCUCCAUUUCUUUCUGCTT against Nmd3 was -0.952 (inactive); that for GCUCUUUCUAGCCCUUCCCTT against Spry3 was -0.915 (inactive); that for GGUAUCUUGAGAAGCCAAUTT against Stat3 was -0.536 (inactive).
The value for “GGAAGAUAUUGGUAAAAACTT against Uba1y” was 0.584 (inactive).
Consider GGAGUAAAGACAUUCAGGATT against Nlrp4f, for which the z-score was 0.716 (inactive).
For the sequence GCCCUUGAAGAUUUGAGGUTT against Cops8, the z-score is 0.00555 (inactive).
Take CCAAUGUGCGAGCAAAGAUTT against Arid5a: the z-score is 2.48 (active).
Take GGAUGCCUAUCACAAGCAGTT against Pacsin1: the z-score is -0.478 (inactive).
The value for GCCAGAGAUUCCUCAACGATT against Rpp21 was -2.48 (active); that for “GGGAUUCCAGACAUGGGAATT against Alg9” was -0.191 (inactive).
On to GGGAAUCUUGGCAUGAUGGTT against Olfr1030, for which the z-score was -0.325 (inactive).
Regarding GGUGAAAUUGCUCAGAUAATT against Narf, the z-score was 0.387 (inactive).
As to GGCUUGGUGGGACAGAUAUTT against Ccdc51, the z-score is -1.82 (inactive).
For GCUGUGUGACCAGCUGUUGTT against Krtap9-1 the value was 0.44 (inactive); for GCCUAAGAGUUUCAAUAAGTT against Tgtp1, -1.21 (inactive); for GACCUUCGACACCGACAAATT against Rtl8c, 3.29 (active).
The value for CCAAAGUUCCCUUAGCCAUTT against Cntrob was 0.12 (inactive); that for GGGAAGAACUUCAAGCUUGTT against Ptk2b was 0.668 (inactive); that for GCAAAUACUCAAGUUCAGATT against Cpt1b was 0.382 (inactive).
The value for GCAUGCACUUAAGAUUCUATT against Lypd6b was 0.595 (inactive); that for GGCACAAAAGAAGAUCCUGTT against Tnfaip8 was -1.53 (inactive); that for GGAUUUUGAAUUAUGGGAUTT against Relch was -0.0955 (inactive).
UAGUCAUUGGGAUUCCUUCTT against Olfr112: the z-score was 2.98 (active).
For CCCUCAGUUGGUCACAUGUTT against Mpc1 the value was -0.182 (inactive).
